The results in this text go back to article PMC5540273 (PLoS ONE, 2017).
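Note: KINOMEscan kinase panel screen.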

In one assay the test system is PIP5K1A. The settings on record: concentration: 1 μM, replicates: in singlicate; n = 1.
For `Cc1cccc(Cn2ccn3c(=O)cc(N4CCOCC4)nc23)c1` [GSK2297542], the “%Inh” value was determined as 0%.

Turning to `O=c1cc(N2CCOCC2)nc2n(Cc3cccc(F)c3)ccn12` [GSK2297430], the “%Inh” value is 0%.

Regarding `Cc1nnc(-c2ccc3occ(-c4ccc(C(C)O)cc4)c3c2)o1` (stereo not shown), the “%Inh” value is 0%.

`O=c1cc(N2CCOCC2)nc2n(Cc3cccc4ccccc34)ccn12` [GSK2333389]: the “%Inh” value is 0%.

For the compound `Fc1ccc(-c2ncn(CCCN3CCOCC3)c2-c2cccnc2)cc1` [SB-211743], the “%Inh” value stood at 5%.

Regarding `Cc1ccc(C(=O)NCC(N)=O)cc1-n1c(C)cc(OCc2ccc(F)cc2F)c(Br)c1=O`, the “%Inh” value came to 14%.

In the case of `Cn1ccc2ncnc(Oc3ccc(NC(=O)Nc4ccncc4)c(Cl)c3)c21`, the “%Inh” value is 24%.

Consider `COc1ccc(Nc2ncc(C#N)c(Nc3ccccc3C(N)=O)n2)cc1N1CCN(C)CC1.Cl` [GSK1558669], for which the “%Inh” value is on record as 56%.

On to `COc1ccc(S(=O)(=O)NC2CCN(c3cc(C)nc(Nc4cccc(C#N)c4)n3)CC2)cc1.O=C(O)C(F)(F)F` [GSK1653539], for which the “%Inh” value is recorded as 0%.

As to `c1ccc(-c2n[nH]cc2-c2ccnc3ccccc23)nc1` [GW271431], the “%Inh” value is recorded as 0%.

For `Nc1nccc(-c2c(-c3ccc(F)cc3)ncn2C2CCN(CC(F)(F)F)CC2)n1` [SB-236560], the “%Inh” value is reported as 47%.

On to `COc1cc2ncn(-c3cc(OCc4sccc4Cl)c(C(N)=O)s3)c2cc1OC` [GSK448459], for which the “%Inh” value is 41%.

`O=c1cc(N2CCOCC2)nc2n(Cc3cccc(Cl)c3Cl)c(C3CC3)nn12` [GSK2358994]: the “%Inh” value stood at 0%.

As to `CCc1nc(-c2cccc(C)c2)c(-c2ccnc(NCc3ccccc3)c2)s1`, the “%Inh” value is reported as 0%.

On to `CSc1ccc(-c2cc3ncnc(SCC(=O)O)c3s2)cc1`, for which the “%Inh” value was determined as 0%.

`COc1ccc(Nc2nccc(N3CCC(NC(=O)Nc4cc(C)ccc4C)C3)n2)cc1` (stereo not shown) [GSK1379741]: the “%Inh” value is 1%.

On to `CC(C)(C)n1cnc2c(N)ncnc21` [SKF-97359], for which the “%Inh” value worked out at 32%.

Turning to `O=C(Nc1n[nH]c2cc(-c3cccc(F)c3)ccc12)C1CC1` [SB-735464], the “%Inh” value was 37%.

For `Cc1c2ccc(N(C)c3ccnc(Nc4cccc(S(N)(=O)=O)c4)n3)cc2nn1Cc1ccccc1.Cl.Cl` [GW787226], the “%Inh” value is on record as 0%.

For the compound `O=C(NCCNc1ccnc(Nc2ccc(F)cc2)n1)c1cc2ccccc2s1` [GSK1379874], the “%Inh” value is 0%.

Consider `Cc1cn2c(=O)cc(N3CCOCC3)nc2n1Cc1cccc(Cl)c1Cl` [GSK2334006], for which the “%Inh” value came out at 0%.

The test system of the next assay is PIP5K1C. The following applies: concentration: 1 μM, replicates: in singlicate; n = 1.
With `Cc1cccc(-c2nc(-c3ccc(S(C)(=O)=O)cc3)sc2-c2ccncc2)c1`, the “%Inh” value was found to be 2%.

As to `Cc1ccc(NC(=O)c2ccnc(N3CCN(C)CC3)c2)cc1-c1ccc(C(=O)NCC2CC2)cc1` [GW775604], the “%Inh” value was 0%.

Turning to `COc1ccc(COc2cc(-n3cnc4ccccc43)sc2C(N)=O)cc1` [GSK1024304], the “%Inh” value is listed as 45%.

`Fc1ccc(-c2ncn(CCCN3CCOCC3)c2-c2ccccn2)cc1` [SB-211742]: the “%Inh” value was 47%.

Regarding `CCCCCc1nc2c(N)ncnc2n1CCCCC` [SKF-97255], the “%Inh” value was 0%.

Take `N#Cc1c(N2CCOCC2)sc(-c2ccn[nH]2)c1-c1ccc(Cl)cc1`: the “%Inh” value was 0%.

Turning to `O=C(Nc1cccc(-c2nn3ncccc3c2-c2ccnc(Nc3cccc(C(F)(F)F)c3)n2)c1)c1c(F)cccc1F` [GSK299495], the “%Inh” value turned out to be 37%.

For the compound `CC(=O)Nc1ccc(COc2ccc(Nc3ccnc4cc(-c5ccccn5)ccc34)cc2)cc1.Cl` [GW440148], the “%Inh” value is reported as 44%.

As to `c1ccc(-c2cc(-c3c[nH]nc3-c3ccccn3)ccn2)cc1` [GW576604], the “%Inh” value was 58%.

Consider `O=C(c1ccc(-c2cc(-c3c[nH]nc3-c3ccccn3)ccn2)cc1)N1CCOCC1` [GW812171], for which the “%Inh” value was found to be 0%.

As to `Nc1nc(-c2ccc3c(N)n[nH]c3c2)cc(N2CCCC2)n1` [GSK2227430], the “%Inh” value is reported as 26%.

With `COc1ccc(Nc2nccc(N3CCC(NC(=O)Nc4cccc(C(C)=O)c4)C3)n2)cc1` (stereo not shown) [GSK1379731], the “%Inh” value was determined as 24%.

For `O=C1Cc2cc(Nc3nc(NCc4cccc(S(=O)(=O)C(F)(F)F)c4)ncc3C(F)(F)F)ccc2N1`, the “%Inh” value stood at 3%.

With `Cc1cccc(Cn2ccn3c(=O)cc(N4CCOCC4)nc23)c1` [GSK2297542], the “%Inh” value came to 36%.

On to `O=c1cc(N2CCOCC2)nc2n(Cc3cccc(F)c3)ccn12` [GSK2297430], for which the “%Inh” value is given as 21%.

For `Cc1nnc(-c2ccc3occ(-c4ccc(C(C)O)cc4)c3c2)o1` (stereo not shown), the “%Inh” value is 4%.

On to `O=c1cc(N2CCOCC2)nc2n(Cc3cccc4ccccc34)ccn12` [GSK2333389], for which the “%Inh” value turned out to be 0%.

Consider `Fc1ccc(-c2ncn(CCCN3CCOCC3)c2-c2cccnc2)cc1` [SB-211743], for which the “%Inh” value is 0%.

With `Cc1ccc(C(=O)NCC(N)=O)cc1-n1c(C)cc(OCc2ccc(F)cc2F)c(Br)c1=O`, the “%Inh” value worked out at 46%.

Consider `Cn1ccc2ncnc(Oc3ccc(NC(=O)Nc4ccncc4)c(Cl)c3)c21`, for which the “%Inh” value is 5%.

Regarding `COc1ccc(Nc2ncc(C#N)c(Nc3ccccc3C(N)=O)n2)cc1N1CCN(C)CC1.Cl` [GSK1558669], the “%Inh” value amounted to 65%.

For `COc1ccc(S(=O)(=O)NC2CCN(c3cc(C)nc(Nc4cccc(C#N)c4)n3)CC2)cc1.O=C(O)C(F)(F)F` [GSK1653539], the “%Inh” value stood at 11%.

In the case of `c1ccc(-c2n[nH]cc2-c2ccnc3ccccc23)nc1` [GW271431], the “%Inh” value is listed as 0%.

For the compound `Nc1nccc(-c2c(-c3ccc(F)cc3)ncn2C2CCN(CC(F)(F)F)CC2)n1` [SB-236560], the “%Inh” value is recorded as 7%.

As for `COc1cc2ncn(-c3cc(OCc4sccc4Cl)c(C(N)=O)s3)c2cc1OC` [GSK448459], the “%Inh” value was 79%.

In the case of `O=c1cc(N2CCOCC2)nc2n(Cc3cccc(Cl)c3Cl)c(C3CC3)nn12` [GSK2358994], the “%Inh” value came to 0%.

Consider `CCc1nc(-c2cccc(C)c2)c(-c2ccnc(NCc3ccccc3)c2)s1`, for which the “%Inh” value turned out to be 14%.

On to `CSc1ccc(-c2cc3ncnc(SCC(=O)O)c3s2)cc1`, for which the “%Inh” value was 0%.

With `COc1ccc(Nc2nccc(N3CCC(NC(=O)Nc4cc(C)ccc4C)C3)n2)cc1` (stereo not shown) [GSK1379741], the “%Inh” value amounted to 25%.

For `CC(C)(C)n1cnc2c(N)ncnc21` [SKF-97359], the “%Inh” value was determined as 51%.

As for `O=C(Nc1n[nH]c2cc(-c3cccc(F)c3)ccc12)C1CC1` [SB-735464], the “%Inh” value was 18%.

On to `Cc1c2ccc(N(C)c3ccnc(Nc4cccc(S(N)(=O)=O)c4)n3)cc2nn1Cc1ccccc1.Cl.Cl` [GW787226], for which the “%Inh” value is 0%.

In the case of `O=C(NCCNc1ccnc(Nc2ccc(F)cc2)n1)c1cc2ccccc2s1` [GSK1379874], the “%Inh” value came to 0%.

For the compound `Cc1cn2c(=O)cc(N3CCOCC3)nc2n1Cc1cccc(Cl)c1Cl` [GSK2334006], the “%Inh” value turned out to be 30%.
